Screening data from PubChem BioAssay.
The list is not random: actives were taken first. Their share in the collection is about 3.9%.
BoNT F protease: blocks Botulinum neurotoxin F light chain protease. inhibition, % at 10 µM. 360,000 compounds, 0.22% hits. Multiplex microsphere protease cleavage assay, flow cytometry; in the data active = inhibition above about 35%, passing the limit was not always enough; inconclusive = no clear call, values can overlap the other calls
Autofluor counter: compound fluorescence in toxin protease inhibitor counterscreen | compound autofluorescence counterscreen, microsphere flow cytometry; hits give high values | fluorescence intensity (concentration not given with the values) | AID 624483 | 360,000 compounds, 3.1% hits; in the data active = fluorescence intensity above about 16000; inconclusive = no clear call, values can overlap the other calls
BoNT-A LC inh2: BoNT A light chain protease inhibition | multiplex microsphere protease substrate cleavage, flow cytometry | inhibition, % at 10 µM | AID 588499 | 360,000 compounds, 0.17% hits
3CLpro inhibitor: SARS-CoV 3CLpro protease inhibition; P0C6X7; recombinant SARS-CoV 3CLpro, quenched FRET peptide cleavage; inhibition, % at 6 µM; 290,000 compounds, 0.14% hits; in the data active = inhibition above about 12%
CCHFV vOTU inh: CCHFV vOTU protease inhibition; Pep-AMC fluorescence; inhibition, % at 11.5 µM; 370,000 compounds, 0.55% hits; AID 651958; in the data active = inhibition above about 30%
Anthrax LF prot: blocks Bacillus anthracis lethal factor protease. AID 588501. inhibition, % at 10 µM. P15917. multiplex microsphere protease cleavage assay, LF. 360,000 compounds, 0.12% hits
Target sequence (P15917 whole entry, looked up): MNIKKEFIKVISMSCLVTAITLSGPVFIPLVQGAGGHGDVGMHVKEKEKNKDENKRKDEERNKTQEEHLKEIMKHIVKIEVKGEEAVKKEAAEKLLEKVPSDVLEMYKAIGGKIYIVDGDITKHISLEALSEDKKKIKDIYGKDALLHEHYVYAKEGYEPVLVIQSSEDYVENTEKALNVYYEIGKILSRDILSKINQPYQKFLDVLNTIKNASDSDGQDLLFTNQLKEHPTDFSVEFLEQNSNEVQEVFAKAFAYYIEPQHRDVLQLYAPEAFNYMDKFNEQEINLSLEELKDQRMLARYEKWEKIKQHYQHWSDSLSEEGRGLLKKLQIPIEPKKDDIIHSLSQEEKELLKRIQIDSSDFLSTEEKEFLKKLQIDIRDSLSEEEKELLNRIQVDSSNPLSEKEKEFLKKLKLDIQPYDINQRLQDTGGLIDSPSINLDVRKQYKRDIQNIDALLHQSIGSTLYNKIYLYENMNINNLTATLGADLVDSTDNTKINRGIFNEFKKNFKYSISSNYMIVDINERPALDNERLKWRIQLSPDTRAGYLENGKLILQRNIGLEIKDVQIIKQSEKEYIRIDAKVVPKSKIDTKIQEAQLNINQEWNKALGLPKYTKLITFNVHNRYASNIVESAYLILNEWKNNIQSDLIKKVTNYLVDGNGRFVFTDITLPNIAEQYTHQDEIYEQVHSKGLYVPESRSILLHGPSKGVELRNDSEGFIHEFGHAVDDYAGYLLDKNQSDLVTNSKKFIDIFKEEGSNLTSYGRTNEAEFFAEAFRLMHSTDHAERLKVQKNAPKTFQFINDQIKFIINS
Hits are given with their value. Cut-off read from the data, not from the text of the source, unless noted: active = inhibition above about 30%; inconclusive = no clear call, values can overlap the other calls; inactive = below that.

For O=C(NCc1nc2ccccc2[nH]1)c1cccc(S(=O)(=O)N2CCCC2)c1 the results were BoNT F protease inactive, Autofluor counter inactive, BoNT-A LC inh2 inactive, 3CLpro inhibitor inactive, CCHFV vOTU inh inactive and Anthrax LF prot inactive.
COC(=O)c1cc(NC(=O)CN(c2ccccc2OC)S(=O)(=O)c2ccccc2)ccc1Cl was read as BoNT F protease inactive, Autofluor counter inactive, BoNT-A LC inh2 inactive, 3CLpro inhibitor 13, CCHFV vOTU inh inactive and Anthrax LF prot inactive.
For O=C(CCN1CCN(CCO)CC1)Nc1ccc(OCc2ccccc2)cc1 the results were BoNT F protease inactive, Autofluor counter 19226, BoNT-A LC inh2 inactive, 3CLpro inhibitor inactive, CCHFV vOTU inh inactive and Anthrax LF prot inactive.
Screening COc1ccc(CN(CCN2CCOCC2)C(=O)c2cc(F)ccc2C)cc1OC returned CCHFV vOTU inh inactive.
`CC(C)(C)C(=O)CSc1nnc(SCc2cccc3ccccc23)s1` gave CCHFV vOTU inh inactive.
COc1ccc(CNC(=O)c2sc(=S)n(-c3ccc(OC)cc3)c2N)cc1 was read as BoNT F protease inactive, Autofluor counter 19355, BoNT-A LC inh2 inactive, 3CLpro inhibitor inactive and Anthrax LF prot inactive.
Screening COc1ccc(-c2c(C)nn3c(N4CCN(Cc5ccccc5)CC4)cc(C)nc23)cc1OC returned BoNT F protease inactive, Autofluor counter inactive, BoNT-A LC inh2 inactive, 3CLpro inhibitor inactive, CCHFV vOTU inh inactive and Anthrax LF prot inactive.
Screening COC(=O)[C@]12C[C@H](CC(=O)NCCCN3CCCC3=O)C(=O)N(Cc3cccc4ccccc34)C1=C[C@H](C(C)C)O[C@@H]2C1CC1 returned CCHFV vOTU inh inactive.
Screening O=C1C(=O)N(c2cccc(Cl)c2)C(c2ccccc2[N+](=O)[O-])/C1=C(\O)c1ccccc1 (centres undefined) returned BoNT F protease inactive, Autofluor counter 21218, BoNT-A LC inh2 inactive, 3CLpro inhibitor inactive and Anthrax LF prot inactive.
`CCc1cc2c(SCC(=O)O)ncnc2s1` gave BoNT F protease inactive, Autofluor counter 18901, BoNT-A LC inh2 inconclusive, 3CLpro inhibitor inactive, CCHFV vOTU inh inactive and Anthrax LF prot inactive.
For Cc1nc(Cl)sc1C(=O)Nc1cccc(C(F)(F)F)c1 the results were BoNT F protease inactive, Autofluor counter inactive, BoNT-A LC inh2 inactive, CCHFV vOTU inh inactive and Anthrax LF prot inactive.
`O=C(c1ccco1)N1N=C(c2cccs2)CC1c1ccc(F)cc1` (centres undefined) gave BoNT F protease inactive, Autofluor counter inactive, BoNT-A LC inh2 inactive, 3CLpro inhibitor inactive, CCHFV vOTU inh inactive and Anthrax LF prot inactive.
For O=C(C1CCC1)N1CCc2cc(S(=O)(=O)N3CCCC3)ccc21 the results were CCHFV vOTU inh inactive.
For Cc1cccc(NC(=O)c2ccccc2C(=O)O)c1 the results were BoNT F protease inactive, Autofluor counter 19743, BoNT-A LC inh2 inactive, 3CLpro inhibitor inactive, CCHFV vOTU inh inactive and Anthrax LF prot inactive.
COc1ccccc1NC(=O)CSc1ncnc2c1oc1ccccc12 was read as BoNT F protease inactive, Autofluor counter 20328, BoNT-A LC inh2 inactive, 3CLpro inhibitor inactive, CCHFV vOTU inh inactive and Anthrax LF prot inactive.
c1ccc2c3c(cc(N4CCOCC4)c2c1)OC1(N2CCOCC2)CCCCC1O3 (centres undefined) was read as BoNT F protease 36.4, Autofluor counter inactive, BoNT-A LC inh2 inactive, 3CLpro inhibitor inactive, CCHFV vOTU inh inactive and Anthrax LF prot inactive.
Screening COc1cc(/C=C\C(=O)NCc2ccc3[nH]c(C)cc3c2)cc(OC)c1OC returned BoNT F protease inactive, Autofluor counter inactive, BoNT-A LC inh2 inactive, 3CLpro inhibitor inactive, CCHFV vOTU inh inactive and Anthrax LF prot inactive.
CCOC(=O)[C@@]12CCC3=C1N(CCC3)C(=O)[C@H](CC(=O)NCCC(C)C)C2 was read as CCHFV vOTU inh inactive.
Oc1ccccc1C=Nn1c(-c2ccccc2F)n[nH]c1=S was read as CCHFV vOTU inh inactive.
`Cc1ccc(C(=O)NCc2ccc(N3CCN(C(=O)OC(C)(C)C)CC3)cc2)cc1` gave BoNT F protease inactive, Autofluor counter 23049, BoNT-A LC inh2 inconclusive, 3CLpro inhibitor inactive, CCHFV vOTU inh inactive and Anthrax LF prot inactive.
For Cc1cc(N2CCN(CCO)CC2)n2nc(C)nc2n1 the results were CCHFV vOTU inh inactive.
For C=CCn1c(SCc2nc3ccccc3[nH]2)nnc1-c1ccccn1 the results were BoNT F protease inactive, Autofluor counter 18300, BoNT-A LC inh2 inconclusive, 3CLpro inhibitor inactive, CCHFV vOTU inh inactive and Anthrax LF prot inactive.
COc1cccc(NS(=O)(=O)c2ccc(NC(C)=O)cc2)c1 was read as BoNT F protease inactive, Autofluor counter 23977, BoNT-A LC inh2 inconclusive, 3CLpro inhibitor inactive, CCHFV vOTU inh inactive and Anthrax LF prot inactive.
Screening CCN(CCNC(=O)C1CCN(Cc2nc(-c3cccc(Cl)c3)oc2C)CC1)c1ccccc1 returned BoNT F protease inactive, Autofluor counter 20469, BoNT-A LC inh2 inactive, 3CLpro inhibitor inactive, CCHFV vOTU inh inactive and Anthrax LF prot inactive.
`O=C(NC(=S)Nc1ccc(N2CCCCC2)cc1)c1ccco1` gave BoNT F protease inactive, Autofluor counter 20910, BoNT-A LC inh2 inactive, 3CLpro inhibitor inactive, CCHFV vOTU inh inactive and Anthrax LF prot inactive.
CCOC(=O)c1oc2ccccc2c1NC(=O)c1cccc(OC)c1OC was read as BoNT F protease inactive, Autofluor counter 18642, BoNT-A LC inh2 inactive, 3CLpro inhibitor inactive, CCHFV vOTU inh inactive and Anthrax LF prot inactive.
For COC(=O)C1=C(C)NC(C)=C(C(=O)OC)C1c1cn(-c2ccccc2)nc1-c1ccco1 the results were BoNT F protease inactive, Autofluor counter 16749, BoNT-A LC inh2 inactive, 3CLpro inhibitor inactive, CCHFV vOTU inh inactive and Anthrax LF prot inactive.
O=C(O)c1ccc2c(c1)NC(=O)C(N1CCCC1)S2 (centres undefined) was read as BoNT F protease inactive, Autofluor counter inactive, BoNT-A LC inh2 inactive, 3CLpro inhibitor inactive, CCHFV vOTU inh inactive and Anthrax LF prot inactive.
CCN(CC)c1ccc(NC(=O)COC(=O)c2cccs2)cc1 was read as BoNT F protease inactive, Autofluor counter 22712, BoNT-A LC inh2 inactive, 3CLpro inhibitor inactive, CCHFV vOTU inh inactive and Anthrax LF prot inactive.
Nn1c(SCC(=O)NC2CCCCC2)nnc1-c1ccccc1 was read as BoNT F protease inactive, Autofluor counter inactive, BoNT-A LC inh2 inactive, 3CLpro inhibitor inactive, CCHFV vOTU inh inactive and Anthrax LF prot inactive.
Screening CCC1(C)Cc2c(sc3nn[nH]c(=O)c23)CO1 (centres undefined) returned BoNT F protease inactive, Autofluor counter 16707, BoNT-A LC inh2 inactive, 3CLpro inhibitor inactive and Anthrax LF prot inactive.
`COc1ccc(C2CC(=O)C(c3ccc4ccccc4c3)=CN2Cc2ccccc2)cc1` (centres undefined) gave CCHFV vOTU inh inactive.
Screening CC(=O)OC12CCCN(C1)/C(=C/c1cccnc1)C2 (centres undefined) returned CCHFV vOTU inh inactive.
For COC(=O)[C@]12C[C@H](CC(=O)NCc3cccc(C(F)(F)F)c3)C(=O)N(Cc3cccc4ccccc34)C1=C[C@H](COCc1ccccc1)O[C@@H]2C the results were CCHFV vOTU inh inactive.
`Cc1cc(C)c(C2=NOC3c4ccccc4OCC23)c(C)c1` (centres undefined) gave CCHFV vOTU inh inactive.
`COc1ccc(C(=O)O[C@@H]2CCC[C@@]3(C(=O)N(Cc4ccccc4)c4ccccc43)[C@H]2NC(=O)CCc2ccccc2)cc1OC` gave CCHFV vOTU inh inactive.
